An excerpt weighted towards active compounds, which were near 2.4% of everything screened.
MEKK3 PB1 HTS = raises or lowers MEK5 binding to the human MEKK3 PB1 domain; 1.4% of 290,000 active; binding response (% of control), % at 10 µM; Q99759; bead-based flow cytometry, Alexa488-MEK5 binding to MEKK3; actives lie on both sides; 0 = blocked by unlabeled MEK5, 100 = vehicle;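 active = binding response more than 3 SD above or below the average of its plate-row segment, actives on both sides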;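 also: Alexa488 bead fluorescence after subtracting the streptavidin-only scavenger bead signal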
Target sequence (Q99759 whole entry, looked up, the tested form may be a part): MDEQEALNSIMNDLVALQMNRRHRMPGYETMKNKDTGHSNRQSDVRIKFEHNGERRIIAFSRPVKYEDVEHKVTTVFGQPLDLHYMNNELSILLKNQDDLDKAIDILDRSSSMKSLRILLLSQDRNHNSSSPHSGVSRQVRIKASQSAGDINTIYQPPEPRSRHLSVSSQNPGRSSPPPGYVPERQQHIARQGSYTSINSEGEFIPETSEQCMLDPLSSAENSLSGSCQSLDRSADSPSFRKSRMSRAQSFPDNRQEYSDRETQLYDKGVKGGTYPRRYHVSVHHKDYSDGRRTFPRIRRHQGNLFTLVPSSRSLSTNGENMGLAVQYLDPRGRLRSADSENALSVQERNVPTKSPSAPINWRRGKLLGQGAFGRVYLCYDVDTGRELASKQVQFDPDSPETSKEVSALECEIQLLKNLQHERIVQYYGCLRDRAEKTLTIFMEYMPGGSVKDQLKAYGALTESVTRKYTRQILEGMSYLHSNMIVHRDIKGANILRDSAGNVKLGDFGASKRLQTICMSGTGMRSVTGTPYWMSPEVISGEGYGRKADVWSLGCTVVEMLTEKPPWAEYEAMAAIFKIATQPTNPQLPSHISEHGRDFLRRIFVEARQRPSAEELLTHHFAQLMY
Arbovirus inh = antivirals against arbovirus infection. arbovirus infection cell-based antiviral screen. inhibition, % at 10 µM. 0.37% of 200,000 active; in the data active = inhibition above about 30%
MEKK2 mut-MEK5 = signal of MEK5 binding to mutant human MEKK2 PB1 domain. bead flow cytometry, Alexa488-MEK5 binding to MEKK2 mutant. 0.35% of 290,000 active. percent response, % at 10 µM; in the data active = percent response above about 24%, passing the limit was not always enough
MEKK2 WT-MEK5 = raises or lowers MEK5 binding to wildtype human MEKK2 PB1 domain; bead flow cytometry, Alexa488-MEK5 binding to MEKK2 WT; actives lie on both sides; binding response (% of control), % at 10 µM; 1.1% of 290,000 active; AID 1531; in the data active = binding response below about 67% or above about 130%
Pf gamet viab = P. falciparum stage V gametocyte viability inhibition. P. falciparum stage V gametocytes, ATP luminescence, 24 h. inhibition, % at 10.9 µM. 0.065% of 150,000 active;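 active = inhibition above the mean plus 3 SD of compounds within the control limits, set per campaign, cut at about 38% in these data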;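 also: 0% = DMSO wells and 100% = medium only without gametocytes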
Starred values were filed as active, the others as inactive; x = no result given; [ ] = dose if it differs, or a comment.

SMILES	MEKK3 PB1 HTS	Arbovirus inh	MEKK2 mut-MEK5	MEKK2 WT-MEK5	Pf gamet viab
C#CCOCCOCCOCCNc1nc(N2CCN(C(=O)[C@H](CCC(=O)O)n3cc(C(N)CC(C)C)nn3)CC2)nc(N2CCN(C(=O)[C@H](Cc3ccc(O)cc3)n3cc(C(N)CC(C)C)nn3)CC2)n1 (some centres undefined)	105	3	9	110	x
CN1/C(=C\C(=S)NC(=O)c2ccccc2Cl)C(C)(C)c2ccccc21	86	18	0	1.0*	10
CCOCCCNC(=O)c1cc(-c2ccc(Br)s2)nc2ccccc12	97	x	4	94	x
CC(=O)Nc1ccc(-c2csc(NC(=O)c3ccc(C)o3)n2)cc1	99	39*	-1	98	x
O=C(CN1C(=O)/C(=C\c2cccc(F)c2)Oc2ccccc21)N1CCN(c2ccccn2)CC1	103	-12	0	104	51*
CCN(CC)S(=O)(=O)c1ccc(OC)c(NC(=O)C2CC(=O)N(c3ccc4c(c3)OCCO4)C2)c1 (centres undefined)	0.0*[inhibitor]	x	-21	-2.0*[inhibitor]	x
Cc1cc(-c2nnc(SCC(=O)Nc3cccc(Cl)c3)n2N)n[nH]1	100	x	3	103	x
C=CCOc1ccc(Br)cc1/C=C1/SC(=Nc2ccc(C(=O)O)cc2)NC1=O	98	32*	-5	91	-7
Cc1cc(NS(=O)(=O)c2ccc(NC(=O)/C=C/c3cccc(Cl)c3)cc2)no1	105	x	3	103	x
O=C(O)/C(=C\c1ccc(-c2ccc(F)cc2)o1)c1ccccc1	117	44*	-1	106	11
CC(=O)Nc1ccc(NC(=O)C2CCCN(c3ncccn3)C2)cc1 (centres undefined)	94	-5	0	95	x
C=CCNC(=S)Nc1ccc(N(C)C)cc1	98	x	-5	89	-13
O=C(/C=C/c1cccc([N+](=O)[O-])c1)n1cnc2ccccc21	97	-28	-11	84	7
COc1cc(OC)c(C2N(c3ccc(Cl)cc3)C(=O)C3CCCN32)cc1OC (centres undefined)	96	8	13	10*	x
Cc1onc(-c2c(F)cccc2Cl)c1C(=O)N1CCCCC1	101	x	2	105	x
O=C(NCc1ccc(/C=c2\sc3n(c2=O)CCN=3)o1)C(=O)Nc1ccccc1	106	-4	-3	100	x
O=C(CCSc1nnc(-c2ccco2)o1)N1CCOCC1	115	12	-1	105	-11
CCOC(=O)CC(=O)CSc1nc2c(sc(=S)n2-c2ccc(OCC)cc2)c(=O)[nH]1	93	60*	-3	91	-8
Cc1ccc(C)c(S(=O)(=O)N2CCN(C(C)C(=O)Nc3ccccc3-c3ccccc3)CC2)c1 (centres undefined)	106	32*	-1	107	8
COc1c(Cl)cc(C(=O)Nc2ccccc2C(=O)O)cc1Cl	96	62*	1	93	x
Cn1cc(/C=C2\SC(=S)N(NC(=O)c3cccc(Cl)c3)C2=O)c2ccccc21	88	x	-9	48*[inhibitor]	3
CC(O)(CS(=O)(=O)Cc1ccccc1)c1ccccc1Cl (centres undefined)	96	x	-6	96	x
O=C(NCc1cccs1)c1cccc(S(=O)(=O)N2CCCCC2)c1	102	4	3	104	x
O=C1CC(N2CCC(Cc3ccccc3)CC2)C(=O)N1CCc1ccccc1 (centres undefined)	104	30*	4	103	x
COc1ccc(S(=O)(=O)N2CCC(C(=O)Nc3ccccc3N3CCCCC3)CC2)cc1OC	101	x	-4	98	x
SMILES	MEKK3 PB1 HTS	Arbovirus inh	MEKK2 mut-MEK5	MEKK2 WT-MEK5	Pf gamet viab
Cc1ccc(/C(O)=C2/C(=O)C(=O)N(CCN3CCOCC3)C2c2ccccn2)cc1 (centres undefined)	106	-3	10	113	x
O=C(Cc1ccccc1)NC1c2ccccc2-c2ccccc21	103	-4	24	119	1
COc1ccccc1/C=N/Nc1cc(C)nc2ccc(C)cc12	110	x	4	108	x
COc1cccc(N/C(N)=N/c2nc(C)cc(=O)[nH]2)c1	103	x	3	101	x
O=C(C(=S)N1CCOCC1)c1c[nH]c2ccccc12	103	-1	0	101	11
CC1(C)Cc2c(cnn2-c2ccccc2)C(NC(=O)CCN2CCCCO2)C1 (centres undefined)	100	x	3	98	x
COc1ccc(S(=O)(=O)N2CCOC2CNC(=O)C(=O)NCCc2ccccc2)cc1 (centres undefined)	98	x	-3	99	x
Cc1cccc(OCC(=O)Nc2cccc(C(=O)Nc3ccccc3C(=O)O)c2)c1	107	55*	4	107	x
COc1ccc(C2C=C(c3ccc(C)cc3)Nc3ncnn32)cc1 (centres undefined)	x	86*	x	x	x
Cc1ccc(N(CC(=O)Nc2ccccc2-c2ccccc2)S(=O)(=O)c2ccccc2)cc1	103	-8	1	99	9
COc1ccccc1-n1cc([C@@H]2C[C@H]3CN(c4ccccc4)C(=O)[C@]34CCCN24)cn1	104	-13	138*	71	18
COc1ccc2nc(C)cc(NCc3ccc(F)cc3)c2c1	54*[inhibitor]	x	x	x	x
O=C(/C(=C\c1ccccc1)c1nc2ccccc2[nH]1)c1ccc(Cl)cc1	93	-36	5	5.0*	0
Cc1ccc(S(=O)(=O)N(CCCO)Cc2cc3c(C)ccc(C)c3[nH]c2=O)cc1	90	6	-12	-2.0*	x
CC(C)C(=O)NC(=S)Nc1ccccc1C(=O)NC1CCCCC1	81	1	-4	83	52*
Cc1cc(SCC(=O)N/N=C/c2ccc(O)c(O)c2O)c(C)cc1Br	100	-26	2	95	39*
CCN(CC)c1ccc(C=NCCNS(=O)(=O)c2ccc(C)cc2)cc1	98	x	7	-6.0*	x
CC1N(C)c2cc(NC(=O)c3ccco3)ccc2C1(C)C (centres undefined)	101	-19	3	-7.0*	x
CN1Cc2sc(NC(=S)NC(=O)c3ccccc3)c(C#N)c2CC1(C)C	93	x	11	-14*	21
CCN(CC)C(=O)Cn1cc(S(=O)(=O)CC(=O)Nc2cc(OC)ccc2OC)c2ccccc21	101	x	3	104	x
O=c1c2c3c(sc2nc2n1CCCCC2)CCCCC3	102	-3	2	97	x
Fc1ccc(N2CN(Cc3cccnc3)CNC2=S)cc1	102	x	4	101	-2
Cc1nn(-c2ccccc2)c(N2CCCC2)c1C=O	97	6	-4	96	40*
O=C(/C=C/c1ccccc1Cl)c1ccc[nH]1	95	10	-1	96	x
CC(Sc1nc2c(cc1C#N)CCCCC2)C(=O)O (centres undefined)	98	0	7	100	-4
CCn1nc(C)c(CNC(=O)CCc2nnc(Cc3c[nH]c4ccccc34)o2)c1C	86	0	-14	87	13
OC(COC(c1ccc(Cl)cc1)c1ccc(Cl)cc1)CN1CCN(c2ccccn2)CC1 (centres undefined)	107	-39	9	120	x
FC(F)(F)c1ccc(Oc2ccc3ccccc3c2Br)nc1	105	35*	21	111	7

Compound activity deposited in PubChem BioAssay by several laboratories.
